Shown are actives, neighbours in structure and some others; about 3.1% of the full set was active somewhere.
SSB-PriA inh = K. pneumoniae PriA-SSBct interaction inhibition. inhibition, % at 33 µM. actives 0.6% (n = 430,000). AlphaScreen SSBct-PriA binding, biotinylated peptide; in the data active = inhibition mostly above about 37%, no sharp cut-off; inactive = mostly below about 20%;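 note: plate controls were negative control peptide for no effect and reference peptide for full effect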
Autofluor counter = compound fluorescence in toxin protease inhibitor counterscreen | compound autofluorescence counterscreen, microsphere flow cytometry; active compounds read high | fluorescence intensity (concentration not given with the values) | actives 3.1% (n = 360,000) | AID 624483; in the data active = fluorescence intensity above about 16000; inconclusive = no clear call, values can overlap the other calls
BoNT-A LC inh2 = blocks Botulinum neurotoxin A light chain protease; multiplex microsphere protease substrate cleavage, flow cytometry; inhibition, % at 10 µM; actives 0.17% (n = 360,000); AID 588499; note: plate controls were buffer without enzyme for full effect and enzyme alone for no effect
Anthrax LF prot = inhibitors of Bacillus anthracis lethal factor protease; P15917; multiplex microsphere protease cleavage assay, LF; inhibition, % at 10 µM; actives 0.12% (n = 360,000); AID 588501; note: plate controls were buffer without enzyme for full effect and enzyme alone for no effect
Target sequence (P15917 whole entry, looked up): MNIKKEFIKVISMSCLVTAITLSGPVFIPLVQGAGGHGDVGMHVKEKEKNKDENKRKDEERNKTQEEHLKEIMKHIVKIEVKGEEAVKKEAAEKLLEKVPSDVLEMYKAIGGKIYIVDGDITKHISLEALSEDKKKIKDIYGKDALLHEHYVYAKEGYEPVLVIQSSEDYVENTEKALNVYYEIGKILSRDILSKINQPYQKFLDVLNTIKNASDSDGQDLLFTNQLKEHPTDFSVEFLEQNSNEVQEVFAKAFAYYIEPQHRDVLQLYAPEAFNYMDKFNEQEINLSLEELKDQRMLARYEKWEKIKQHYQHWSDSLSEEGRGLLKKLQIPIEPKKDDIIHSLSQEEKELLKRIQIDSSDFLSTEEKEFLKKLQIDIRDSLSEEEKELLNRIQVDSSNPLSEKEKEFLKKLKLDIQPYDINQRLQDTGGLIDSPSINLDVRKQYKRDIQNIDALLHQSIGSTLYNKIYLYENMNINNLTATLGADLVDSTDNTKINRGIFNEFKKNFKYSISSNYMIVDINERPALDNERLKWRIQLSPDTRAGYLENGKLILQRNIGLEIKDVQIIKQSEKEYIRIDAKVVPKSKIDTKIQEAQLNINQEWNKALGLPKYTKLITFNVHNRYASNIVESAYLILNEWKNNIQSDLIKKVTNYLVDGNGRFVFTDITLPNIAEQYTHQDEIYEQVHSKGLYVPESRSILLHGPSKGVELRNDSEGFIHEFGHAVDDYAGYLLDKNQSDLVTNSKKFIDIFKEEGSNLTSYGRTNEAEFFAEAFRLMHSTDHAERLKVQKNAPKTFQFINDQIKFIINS
BoNT F protease = blocks Botulinum neurotoxin F light chain protease | Multiplex microsphere protease cleavage assay, flow cytometry | inhibition, % at 10 µM | actives 0.22% (n = 360,000) | AID 588497; in the data active = inhibition above about 35%, passing the limit was not always enough; inconclusive = no clear call, values can overlap the other calls; note: plate controls were buffer without enzyme for full effect and enzyme alone for no effect
The depositor's hits bear a star; ? = inconclusive; · = no result given. Cut-off read from the data, not from the text of the source, unless noted: active = inhibition above about 30%; inconclusive = no clear call, values can overlap the other calls; inactive = below that.

SMILES	SSB-PriA inh	Autofluor counter	BoNT-A LC inh2	Anthrax LF prot	BoNT F protease
Cc1nn(-c2ccccc2)c(C)c1C(=O)Nc1nnc(-c2ccco2)o1	-1	20671*	0	0	0
COC(=O)c1ccc(OC)c(Cn2cnc3c(-c4cccc(Cl)c4)csc3c2=O)c1	-19	·	·	·	·
Cc1ccc(-c2nc(C#N)c(NCCN3CCCCC3)o2)cc1	-8	22423*	?	-3	-11
O=S(=O)(NCC1(c2cccs2)CCCC1)c1cccs1	-15	·	·	·	·
CS(=O)(=O)c1ccc2nc(NC(=O)C(c3ccccc3)c3ccccc3)sc2c1	8	·	·	·	·
CCOC(=O)N1CCN(S(=O)(=O)c2ccc(OCC)c(C)c2)CC1	-16	2116	0	3	-6
COc1cccc(NC(=O)N(CCCN2CCOCC2)C(C)c2cc3ccccc3o2)c1 (stereo unspecified)	-21	21426*	3	1	4
CC1Oc2ccccc2OC1C(=O)NCC(O)Cn1ccccc1=O (stereo unspecified)	8	·	·	·	·
O=C(C(=CO)N=Nc1cccc(C(F)(F)F)c1)c1ccccc1	-1	·	·	·	·
COc1ccccc1NC(=O)C1=C(C)Nc2ncnn2C1c1ccccc1F (stereo unspecified)	2	·	·	·	·
CCOC(=O)Cc1csc(NC(=O)c2ccc(C)o2)n1	-6	8273	0	0	-3
COc1ccc(C(=O)Nc2cc([N+](=O)[O-])ccc2N2CCN(C)CC2)cc1	-21	19500*	2	-4	0
O=C(NCc1ccco1)C1Cc2ccccc2CN1S(=O)(=O)c1ccccc1F (stereo unspecified)	-12	23284*	-2	2	-3
CCOC(=O)c1sc(NC(=O)CSc2nnc(C)s2)c(C(=O)OCC)c1C	-1	22787*	1	0	2
COC(=O)c1ccccc1NC(=S)NC(=O)COc1ccc(C(C)C)cc1	-2	2006	0	2	1
Oc1ccccc1-c1n[nH]c(-c2ccccn2)n1	94*	·	·	·	·
CC1(C)CC(=O)c2sc(NC(=O)/C=C/c3ccco3)nc2C1	19	·	·	·	·
Cc1ccc2nc(/C(C#N)=C\c3ccc(N4CCOCC4)o3)[nH]c2c1	0	13254	-4	-2	110*
O=C(NCCN1CCN(c2ccccc2)CC1)c1cccc(Br)c1	4	23925*	0	-1	0
Cc1nc2ccccn2c1C(=O)N/N=C/c1cc(C)n(-c2ccc(Br)cc2)c1C	·	23974*	-4	-6	-8
Cc1ccc(C(=O)NCc2ccc(N3CCN(C(=O)OC(C)(C)C)CC3)cc2)cc1	6	23049*	?	-3	-4
COc1ccccc1NC(=O)c1ccc(CN(c2cc(Cl)ccc2C)S(=O)(=O)c2ccccc2)cc1	-6	2323	0	-1	-8
CN(C)CCCNC(=O)C[C@H]1C[C@H](C(=O)N2CCCCC2)[C@@]2(C)c3[nH]c4cc(-c5ccco5)ccc4c3CCN2C1=O	10	3035	-1	-4	-6
CCOC(=O)c1c(-c2ccccc2)oc2ccc(O)cc12	-26	4127	3	3	8
COc1ccccc1CC(N)=NOC(=O)c1cccc([N+](=O)[O-])c1C	-7	·	·	·	·
SMILES	SSB-PriA inh	Autofluor counter	BoNT-A LC inh2	Anthrax LF prot	BoNT F protease
O=C(NCCCn1ccnc1-c1ccccc1)C(=O)Nc1ccon1	-5	·	·	·	·
COc1ccc(OC)c(-n2c(-c3ccccc3)n[nH]c2=S)c1	-10	22480*	?	-4	0
Cc1cc(C(C)(C)C)nc2[nH]n(-c3ccccc3)c(=O)c12	-1	20895*	-4	1	-7
COc1ccccc1CC(=O)Nc1ccc(S(=O)(=O)N2CCCCC2)cc1	-7	4278	0	-11	6
CCCc1ccc(S(=O)(=O)NCc2ccsc2)cc1	-12	·	·	·	·
COc1ccc(N2C(=O)CC(n3cnc4ccccc43)C2=O)cc1 (stereo unspecified)	-8	22109*	?	1	1
CCOC(=O)NC1(C(F)(F)F)C(=O)N(Cc2ccccn2)C2=C1C(=O)CC(C)(C)C2 (stereo unspecified)	-6	16536*	-1	-1	-5
Cc1ccc(S(=O)(=O)Nc2c(C)cc([N+](=O)[O-])cc2C)cc1	-7	2987	0	-9	2
CCn1c2ccccc2c2nc3ccccc3nc21	-125	8426	18	-5	0
COc1ccc(-c2cc(C(F)(F)F)n3nc(N)nc3n2)cc1	-8	23917*	-1	0	-1
CCC(NS(=O)(=O)c1ccc(C)cc1)C(=O)OC (stereo unspecified)	-11	·	·	·	·
Cc1nc2ccccc2c2oc(C(=O)N3CC(C)CC(C)C3)cc12 (stereo unspecified)	-4	5918	0	-1	-5
CC(=O)c1c(N2CCN(C)CC2)[nH]c(-c2ccccc2)nc1=S	46*	3963	?	?	?
CCCCNCCCOc1ccc(C)cc1Br	6	2206	-1	0	-9
O=C(c1cccs1)N(CC1CCCO1)c1nc(-c2ccccc2)cs1 (stereo unspecified)	-23	23325*	-1	0	-2
CC(=O)Nc1ccccc1NC(=O)C(F)(F)F	-2	16513*	-1	-2	-6
COc1ccc(N2CC(O)(c3ccc(C)cc3)[N+]3=C2CCCC3)cc1 (stereo unspecified)	3	3530	0	4	1
C(=N\Nc1nc(-c2ccccc2)cs1)/c1cccnc1	·	23863*	-5	-6	-10
Cc1ccc(OCC2Cn3c(nc4c3c(=O)[nH]c(=O)n4C)O2)cc1 (stereo unspecified)	-15	20012*	2	-2	3
Cc1cc(C(=O)NN=Cc2c(CO)cnc(C)c2O)c2ccccc2n1	40*	·	·	·	·
N#Cc1ccsc1NC(=O)C1CCN(S(=O)(=O)c2ccc(Cl)cc2)CC1	-2	·	·	·	·
Cc1ccc2[nH]cc(CCNC(=O)Nc3ccccc3)c2c1	8	21739*	-3	0	-7
CCOC(=O)C1=C(C)OC(N)=C(C#N)C1c1ccc(OC)c(C)c1OC (stereo unspecified)	-23	20362*	?	1	-2
Cc1ccc(S(=O)(=O)N2CCC(Oc3ccc(C(F)(F)F)cn3)CC2)c(C)c1	-3	·	·	·	·
CCOc1ccc(NC(=O)CCn2cnc3c([nH]c4cc(OC)c(OC)cc43)c2=O)cc1	-19	·	·	·	·
SMILES	SSB-PriA inh	Autofluor counter	BoNT-A LC inh2	Anthrax LF prot	BoNT F protease
COc1ccc(Cl)cc1N1CC(c2nc(-c3ccncc3)no2)CC1=O (stereo unspecified)	-22	·	·	·	·
CCc1ccc(C(=O)NCCN2CCN(c3ccc(F)cc3)CC2)cc1	-5	·	·	·	·
CCOC(=O)Cn1nnc(-c2ccc(S(C)(=O)=O)cc2)n1	-10	23651*	0	-2	-2
CCCCCn1c(N)c(-c2nc3ccccc3s2)c2c([N+](=O)[O-])nn(CC)c(=O)c21	-2	17846*	-8	-19	-13
NC(=O)CSc1nnc(-c2ccc(S(=O)(=O)N3CCOCC3)cc2)n1CC1CCCO1 (stereo unspecified)	-14	22288*	1	-6	3
O=C(NC(Cc1ccccc1)C(=O)O)c1ccc(S(=O)(=O)N2CCCCC2)cc1 (stereo unspecified)	-16	22876*	1	-9	4

Assay outcomes (PubChem BioAssay)
